Source: PubChem BioAssay (Tox21)
Results filed as inconclusive are left out. A number with no mark means an inactive call. The call rests on the fitted dose curve; in most records, active means well fitted inhibition curve with a large enough effect in the signal ratio in the repeat runs (not every such curve was filed as active); inconclusive means weak or mixed curves, or effect the other way; inactive means no such curve, though single readings can be large or run the other way; the % refers to the signal ratio.

Biological target: Peroxisome proliferator-activated receptor delta (Homo sapiens) (UniProt Q03181)
Experiment: qHTS assay to identify small molecule antagonists of the peroxisome proliferator-activated receptor delta (PPARd) signaling pathway (AID 743215);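 further: cells stimulated with agonist L165041 at 300 nM final during compound exposure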
Settings: HEK293H PPARd-UAS-bla, beta-lactamase FRET ratio, antagonist, 17 h; series mostly up to 62 µM; ratio activity, negative = inhibition: at the top concentration
Text: U.S. Tox21 Program National Center for Advancing Translational Sciences [NCATS] NIH Chemical Genomics Center [NCGC] U.S. Environmental Protection Agency [EPA] National Institutes of Environmental Health Sciences [NIEHS] National Toxicology Program [NTP] U.S. Food and Drug Administration [FDA] Tox21 Assay Overview: The peroxisome proliferator-activated receptors (PPARs) are lipid-activated transcription factors of the nuclear receptor superfamily with three distinct subtypes namely PPAR alpha, PPAR delta (PPARd) and PPAR gamma. All these subtypes heterodimerizes with Retinoid X receptor (RXR) and have different physiological functions. […] To identify the compounds that inhibit PPAR-delta signaling, GeneBLAzer PPAR delta UAS-bla HEK293H cell line (Invitrogen, Carlsbad, CA, USA) containing a beta-lactamase reporter gene under the control of an Upstream Activator Sequence (UAS) was used to screen the Tox21 compound library.
Tox21 Assay Protocol Summary: PPARd-bla cells were dispensed at 3000 cells/5uL/well in 1536-well black wall/clear bottom plates using a Multidrop Combi (Thermo Fisher Scientific, Waltham, MA) dispenser. After the assay plates were incubated at 37 C and 5% CO2 for 5 h, 23 nL of compounds dissolved in DMSO, positive controls or DMSO only was transferred to the assay plate by a Pintool station (Kalypsys, San Diego, CA), followed by addition of 1ul L165041 (300 nM, final concentration in the wells). The assay plates were incubated at 37 C for 17 h, and then 1 uL of LiveBLAzerTM B/G FRET substrate was added using a Bioraptr Flying Reagent Dispenser (FRD) workstation (Beckman Coulter, Indianapolis, IN, USA). The assay plates were incubated at room temperature for 2 h and fluorescence intensity was measured by an Envision plate reader (PerkinElmer, Shelton, CT).
On the % scale 0 is the no-effect control and ±100 the full control effect.

Peroxisome proliferator-activated receptor delta (Homo sapiens), sequence (Q03181 whole entry, looked up): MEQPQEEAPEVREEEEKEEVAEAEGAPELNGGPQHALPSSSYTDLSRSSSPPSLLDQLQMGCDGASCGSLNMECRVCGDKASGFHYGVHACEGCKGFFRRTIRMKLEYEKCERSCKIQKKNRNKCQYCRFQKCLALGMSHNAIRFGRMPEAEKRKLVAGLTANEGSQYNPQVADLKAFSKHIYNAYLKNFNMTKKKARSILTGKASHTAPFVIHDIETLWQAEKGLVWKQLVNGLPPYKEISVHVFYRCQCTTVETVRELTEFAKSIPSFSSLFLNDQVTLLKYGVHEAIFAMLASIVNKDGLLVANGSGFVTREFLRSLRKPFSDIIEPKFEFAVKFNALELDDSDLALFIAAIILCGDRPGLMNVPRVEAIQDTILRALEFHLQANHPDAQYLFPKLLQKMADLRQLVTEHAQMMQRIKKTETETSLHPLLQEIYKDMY

Row | SMILES | ratio activity, negative = inhibition
1 | O=C(O)c1cccc(C(F)(F)F)c1 | -1.44%
2 | COc1cc(/C=C/c2ccccc2)oc(=O)c1 | 3.6% [at 80.4 µM]
3 | CC(CCc1ccccc1)NCC(O)c1ccc(O)c(C(N)=O)c1 (stereo not given) | -12.7%
4 | O=C(/C=C/c1ccc(O)c(O)c1)O[C@@H](C(=O)O)[C@@H](OC(=O)/C=C/c1ccc(O)c(O)c1)C(=O)O | -9.38%
5 | OC12N=C(c3ccccc3)SC1Cc1cc(Cl)ccc12 (stereo not given) | -0.281%
6 | Nc1ccc(NCCO)c([N+](=O)[O-])c1 | 12.2%
7 | CCCNCCC | 4.71% [at 80.4 µM]
8 | c1cnccn1 | -8.21% [at 80.4 µM]
9 | C[C@@H](O)[C@H](N)C(=O)O | -3.31% [at 28.9 µM]
10 | CC(=O)c1ccc(C(C)=O)cc1 | 2.84% [at 80.4 µM]
11 | CN(C)[C@@H](CCOc1cccc2ccccc12)c1ccccc1 | -24.3%
12 | CCC(COC(=O)CCS)(COC(=O)CCS)COC(=O)CCS | -7.37%
13 | OC[C@@H](O)[C@@H](O)CO | -8.31%
14 | FC(F)(F)c1cccc(Cl)c1 | -4.5%
15 | CCCCCCCCCCC[C@@H](C[C@@H]1OC(=O)[C@H]1CCCCCC)OC(=O)[C@H](CC(C)C)NC=O | -6.05%
16 | Cc1c(F)c(N2CCNC(C)C2)cc2c1c(=O)c(C(=O)O)cn2C1CC1 (stereo not given) | 3.82%
17 | COc1ccc(NC(=O)CC(C)=O)cc1 | 18.9%
18 | Clc1sc(Cl)c(Cl)c1Cl | 3.18%
19 | OC/C=C/CO | 1.19%
20 | OC1CCC(C2CCCCC2)CC1 (stereo not given) | -5.53%

Row | SMILES | ratio activity, negative = inhibition
21 | Nc1ccc(C(=O)O)c(O)c1 | -3.38%
22 | O=C(O)Cc1ccc2c(c1)C(=O)c1ccccc1CO2 | 4.03%
23 | CC(C)(C)CC(C)(C)c1ccc(Nc2ccc(C(C)(C)CC(C)(C)C)cc2)cc1 | -4.33% [at 6.26 µM]
24 | O[C@@H]([C@H](O)[C@H](O)CBr)[C@H](O)CBr | -15.2%
25 | CC(=O)Oc1cc2c(s1)CCN(C(C(=O)C1CC1)c1ccccc1F)C2 (stereo not given) | -15.4%
26 | C=CC(C)(CCC=C(C)C)OC=O (stereo not given) | 11.6%
27 | CCCC(=O)OCCc1ccccc1 | 2.3%
28 | C=CC(=O)Nc1cc2c(Nc3ccc(F)c(Cl)c3)ncnc2cc1OCCCN1CCOCC1 | -8.49%
29 | Cc1c(N)cccc1C(F)(F)F | 10.3%
30 | Cc1ccc(-c2ccccc2)cc1 | 0.407%
31 | CCC(=O)OC(=O)CC | 1.75%
32 | CCCCCCC1CCCC(=O)O1 (stereo not given) | -19.3%
33 | COc1cc(C)ccc1O | -1.08%
34 | CC(CO)Oc1ccccc1 (stereo not given) | 9.06% [at 80.4 µM]
35 | CCC(C)n1ncn(-c2ccc(N3CCN(c4ccc(OC[C@H]5CO[C@](Cn6cncn6)(c6ccc(Cl)cc6Cl)O5)cc4)CC3)cc2)c1=O (stereo not given in full) | -1.2%
36 | C=C(C)c1cccc(C(=C)C)c1 | 2.92%
37 | CCCC[P+](C)(CCCC)CCCC | -11.7% [at 80.4 µM]
38 | O=C(O)c1cc(N=Nc2ccc([N+](=O)[O-])cc2)ccc1O | -4.61%
39 | CCCCCCCC | 16.1%
40 | Cc1nc2n(c(=O)c1CCN1CCC(c3noc4cc(F)ccc34)CC1)CCCC2 | 14.2%
